# Laboratory results published in PubChem BioAssay (Tox21).
# The source made the active and inactive calls. A call without a number means that no potency is given here. The call rests on the fitted dose curve; in most records, active means well fitted activation curve with a large enough effect in the repeat runs; inconclusive means weak or mixed curves; inactive means flat fitted curve, though single readings scatter.
# Assay: A CellTox Green Cytotoxicity Assay to monitor cytotoxicity in HepG2 cells - 0 hour (AID 1224882); further: nearly all actives have a fitted effect of over 35% in size
# Settings: CellTox Green fluorescence; series mostly up to 76.8 µM
# How it was run: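 Using 1536-well format, dye-containing HepG2 suspension was seeded, allowed 5 h at 37 C/5% CO2, dosed by pintool with compounds, positive and negative controls, and imaged for fluorescence across 40 h.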
row,SMILES,Potency
1,Cn1cc[nH]c1=S,inactive
2,CCCCOC(=O)CC(CC(=O)OCCCC)(OC(C)=O)C(=O)OCCCC,inactive
3,CC(=O)OCC(COC(C)=O)OC(C)=O,inactive
4,O=C(O)c1cccc([N+](=O)[O-])c1,inactive
5,Cc1noc(NS(=O)(=O)c2ccc(N)cc2)c1C,inactive
6,CCOc1ccc(NC(=O)CC(C)O)cc1 (configuration not stated),inactive
7,C/C=C/c1ccc(OC)cc1,inactive
8,Cc1ccc(O)cc1,inactive
9,CC(C)[C@@H]1CC[C@@H](C)C[C@H]1O,inactive
10,CCCC(O)C(CC)CO (configuration not stated),inactive
11,Cn1c(=O)c2[nH]cnc2n(C)c1=O,inactive
12,O=C(C1CCCCC1)N1CC(=O)N2CCc3ccccc3C2C1 (configuration not stated),inactive
13,NC(=O)c1cnccn1,inactive
14,O=C(O)/C=C\C(=O)O,inactive
15,Cc1cc(=O)n(-c2ccccc2)n1C,inactive
16,NS(=O)(=O)c1cc(C(=O)O)c(NCc2ccco2)cc1Cl,inactive
17,CCC1(c2ccccc2)C(=O)NCNC1=O,inactive
